In PubChem BioAssay (Tox21):
Results filed as inconclusive are left out. Where a call stands in place of a potency, no number is given. The source made the active and inactive calls. Calls come from the whole dose curve; as a rule, active = well fitted cell-killing curve with a large enough effect in the repeat runs; inconclusive = weak or mixed curves, or effect the other way; inactive = flat fitted curve, though single readings scatter.

assay: qHTS RealTime-Glo MT Cell Viability Assay in HEK293 cells - 8 hour (AID 1224887); settings: RealTime-Glo luminescence; series mostly up to 76.8 µM; note: nearly all actives have a fitted effect of over 50% in size
Text: U.S. Tox21 Program National Center for Advancing Translational Sciences [NCATS] NIH Chemical Genomics Center [NCGC] U.S. Environmental Protection Agency [EPA] National Institutes of Environmental Health Sciences [NIEHS] National Toxicology Program [NTP] U.S. Food and Drug Administration [FDA] Tox21 Assay Overview: Measure of cell viability is critical in the cell-base assay. Analysis of cell viability is necessary for the characterization of cell responses to cytotoxic drugs and environmental stress. A RealTime-Glo MT Cell Viability Assay to monitor cell viability in real time of continues cell culture during 40 hours of compound treatment was used to screen Tox21 10K library compounds in Hek293 cells. The RealTime-Glo MT Cell Viability Assay is a nonlytic, homogeneous, bioluminescent method to measure cell viability in real time using a simple, plate-based method. The assay involves adding NanoLuc luciferase and a cell-permeant prosubstrate to cells in culture. Viable cells reduce the proprietary prosubstrate to generate a substrate for NanoLuc luciferase. This substrate diffuses from cells into the surrounding culture medium, where it is rapidly used by the NanoLuc Enzyme to produce a luminescent signal. The signal correlates with the number of viable cells, making the assay well suited for cytotoxicity studies.
Tox21 Assay Protocol Summary: The mixture of Hek293 cell suspension and reagents were dispensed at 600cells/6 ul/well in 1536-well tissue culture treated black solid bottom plates using a Multidrop dispenser. After the assay plates were incubated at a 37 C/5% CO2 incubator for 5 hours, 23 nL of compounds dissolved in DMSO, positive and negative controls was transferred to the assay plate by a pintool work station. The plates were incubated at 37 C for 40 hours. The luminescence intensity were measured at 0h, 8h, 16h, 24h, 32h and 40h time points using ViewLux plate reader during compound treatment.
Potency is the fitted concentration of half-maximal effect.

**Q.** Which Potency does the source give for `CCn1cc[n+](C)c1` here?
**A.** inactive

**Q.** With `c1ccoc1` as the compound, how does the Potency read?
**A.** inactive

**Q.** Which Potency does the source give for `O=C(N[C@H](c1ccccc1)[C@@H]1CN2CCC1CC2)c1c(Cl)ccc(C(F)(F)F)c1Cl` here?
**A.** inactive

**Q.** For `O=[N+]([O-])c1cc(C(F)(F)F)cc([N+](=O)[O-])c1Cl`, which Potency is on record?
**A.** 43.8 µM (active)

**Q.** Which Potency does the source give for `O=C(CCl)c1ccc(Cl)cc1Cl` here?
**A.** inactive

**Q.** Which Potency does the source give for `COCC(C)N(C(=O)CCl)c1c(C)csc1C` (stereo not given) here?
**A.** inactive

**Q.** With `C[C@H]1CNCCc2ccc(Cl)cc21` as the compound, how does the Potency read?
**A.** inactive

**Q.** For `C=COC(C)=O`, which Potency is on record?
**A.** inactive

**Q.** For `CCC(COC(=O)c1cc(OC)c(OC)c(OC)c1)(c1ccccc1)N(C)C` (stereo not given), which Potency is on record?
**A.** 26.8 µM (active)

**Q.** With `CCOP(=O)(OCC)SCCSCC` as the compound, how does the Potency read?
**A.** inactive

**Q.** For `COc1c(C(C)(C)C)cc([N+](=O)[O-])c(C)c1[N+](=O)[O-]`, which Potency is on record?
**A.** inactive

**Q.** For `CCCCCCC#N`, which Potency is on record?
**A.** inactive

**Q.** For `CCCCNP(N)(N)=S`, which Potency is on record?
**A.** inactive

**Q.** With `Cc1c(F)c(F)c(COC(=O)C2C(/C=C(\Cl)C(F)(F)F)C2(C)C)c(F)c1F` (stereo not given) as the compound, how does the Potency read?
**A.** inactive

**Q.** Which Potency does the source give for `NNC(=O)c1cccnc1` here?
**A.** inactive

**Q.** Which Potency does the source give for `O=C1c2ccccc2C(=O)C1C(=O)C(c1ccccc1)c1ccccc1` here?
**A.** inactive

**Q.** For `O=S1(=O)OC(c2cc(Br)c(O)c(Br)c2)(c2cc(Br)c(O)c(Br)c2)c2ccccc21`, which Potency is on record?
**A.** inactive

**Q.** For `C=CC(C)=O`, which Potency is on record?
**A.** inactive

**Q.** With `CC1C(=O)C[C@]2(C(C)C)C[C@H]12` (stereo not given in full) as the compound, how does the Potency read?
**A.** inactive

**Q.** With `Cc1ccccc1CCl` as the compound, how does the Potency read?
**A.** inactive

**Q.** Which Potency does the source give for `O=C(CBr)Nc1ccc(Cl)cc1C(=O)c1ccccc1F` here?
**A.** inactive

**Q.** For `NC(=O)C(Cl)(Cl)Cl`, which Potency is on record?
**A.** inactive

**Q.** Which Potency does the source give for `COc1nn(C(=O)NS(=O)(=O)c2ccccc2OC(F)(F)F)c(=O)n1C` here?
**A.** inactive

**Q.** With `Cc1ccccc1C(=O)Nc1cccc(OC(C)C)c1` as the compound, how does the Potency read?
**A.** inactive

**Q.** With `CCOP(=S)(Oc1ccc([N+](=O)[O-])cc1)c1ccccc1` (stereo not given) as the compound, how does the Potency read?
**A.** inactive

**Q.** For `COc1cc(CC(C)N)cc2c1OCO2` (stereo not given), which Potency is on record?
**A.** inactive

**Q.** For `C=CCCl`, which Potency is on record?
**A.** inactive

**Q.** For `CN1C(=O)C(O)N=C(c2ccccc2)c2cc(Cl)ccc21` (stereo not given), which Potency is on record?
**A.** inactive

**Q.** For `CC1CC(CC2CCC(N)C(C)C2)CCC1N` (stereo not given), which Potency is on record?
**A.** inactive

**Q.** With `O=C(O)CC(Cl)C(=O)O` (stereo not given) as the compound, how does the Potency read?
**A.** inactive

**Q.** With `Cc1ccc(-c2c(Cl)nc(C#N)n2S(=O)(=O)N(C)C)cc1` as the compound, how does the Potency read?
**A.** inactive

**Q.** With `CCCCCCCCCCOC(=O)c1ccccc1C(=O)OCCCCCCCCCC` as the compound, how does the Potency read?
**A.** inactive

**Q.** Which Potency does the source give for `O=C(O)C(F)(F)C(F)(F)C(F)(F)C(F)(F)C(F)(F)C(F)(F)C(F)(F)C(F)(F)C(F)(F)F` here?
**A.** inactive

**Q.** For `O=C(O)c1ccccc1C(=O)Nc1cccc2ccccc12`, which Potency is on record?
**A.** inactive

**Q.** For `COCCOCCO`, which Potency is on record?
**A.** inactive

**Q.** Which Potency does the source give for `CC(Cl)C(C)Cl` (stereo not given) here?
**A.** inactive

**Q.** Which Potency does the source give for `CCO[C@H]1O[C@@H]2OC3(C)CC[C@H]4[C@H](C)CC[C@@H]([C@H]1C)[C@@]24OO3` here?
**A.** inactive

**Q.** With `CCOP(=S)(OCC)SCn1nnc2ccccc2c1=O` as the compound, how does the Potency read?
**A.** 21.9 µM (active)

**Q.** For `CCCCCC[N+](=O)[O-]`, which Potency is on record?
**A.** inactive

**Q.** Which Potency does the source give for `O=C(OC1CCCCC1)c1ccccc1C(=O)OC1CCCCC1` here?
**A.** inactive
